Assay outcomes deposited in PubChem BioAssay by several laboratories.
The list is not random: actives were taken first. Their share in the collection is about 2.5%.
aSyn 5UTR inh: MLPCN primary screen, SNCA 5' untranslated region. AID 1813. inhibition, % (tested at 7.5 µM). alpha-synuclein 5'UTR reporter, inhibitor activity. 300,000 tested, 0.82% active; in the data active = inhibition above about 60%;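 also: H4 neuroglioblastoma cells stably carrying SNCA 5'UTR luciferase fusion; 0% = DMSO wells and 100% = positive control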
TMEM16A act: activators or potentiators of mouse TMEM16A chloride channel; HEK293 TMEM16A/YFP-H148Q/I152L, iodide quench fluorescence; active compounds read low; Q8BHY3; 340,000 tested, 0.3% active; B-score at 10 µM;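 active = fluorescence-ratio B-score plate-corrected deviation score at least 3 library SD below zero, with starting fluorescence score within 5 deviations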;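 also: channel opened by trigger with iodide after compound preincubation; score built on the fluorescence ratio of max minus min over baseline; more negative score means more quench and so TMEM16A activation or potentiation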
Target sequence (Q8BHY3 whole entry, looked up): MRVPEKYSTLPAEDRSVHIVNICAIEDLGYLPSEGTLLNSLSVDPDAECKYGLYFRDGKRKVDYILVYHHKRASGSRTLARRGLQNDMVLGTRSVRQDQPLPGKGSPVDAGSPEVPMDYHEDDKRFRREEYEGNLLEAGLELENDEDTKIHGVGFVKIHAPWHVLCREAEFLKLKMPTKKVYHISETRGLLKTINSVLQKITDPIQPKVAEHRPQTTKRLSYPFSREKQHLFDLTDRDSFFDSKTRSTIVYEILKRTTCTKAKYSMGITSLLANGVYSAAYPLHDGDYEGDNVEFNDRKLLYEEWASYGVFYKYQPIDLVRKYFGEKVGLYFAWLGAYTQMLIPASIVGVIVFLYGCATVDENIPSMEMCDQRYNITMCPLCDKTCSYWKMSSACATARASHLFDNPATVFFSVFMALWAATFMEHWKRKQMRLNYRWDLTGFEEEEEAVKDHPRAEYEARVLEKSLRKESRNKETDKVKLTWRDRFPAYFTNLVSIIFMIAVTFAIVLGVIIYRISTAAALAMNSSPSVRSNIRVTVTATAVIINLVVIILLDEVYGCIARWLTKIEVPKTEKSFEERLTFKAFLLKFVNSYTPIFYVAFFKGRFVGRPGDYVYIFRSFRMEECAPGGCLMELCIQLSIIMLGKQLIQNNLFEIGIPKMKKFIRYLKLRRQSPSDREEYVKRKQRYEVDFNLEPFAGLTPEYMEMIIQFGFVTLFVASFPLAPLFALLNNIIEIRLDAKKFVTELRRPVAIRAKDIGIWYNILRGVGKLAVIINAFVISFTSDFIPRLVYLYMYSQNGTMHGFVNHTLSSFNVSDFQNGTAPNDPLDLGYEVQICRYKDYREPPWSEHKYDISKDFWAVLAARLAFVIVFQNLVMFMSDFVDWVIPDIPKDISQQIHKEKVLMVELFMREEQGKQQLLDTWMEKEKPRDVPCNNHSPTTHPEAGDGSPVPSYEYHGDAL
KLF5 inhibitor: kruppel-like factor 5 inhibition; inhibition, % at 5 µM; 290,000 tested, 0.23% active; DLD-1 KLF5 promoter-luciferase reporter, luminescence;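 active = inhibition above a per-plate limit of that plate's mean compound inhibition plus 3 SD, cut at about 60% in these data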;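 also: 0% = DMSO wells and 100% = LY294002 at 200 µM; higher means less KLF5 promoter-driven luciferase light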
697 NFkB inh: lowers PMA/ionomycin-induced NF-kB signal in 697 B cells; 697 B-cell NF-kB luciferase reporter, 16 h; inhibition, % at 4 µM; 330,000 tested, 0.33% active; in the data active = inhibition above about 35%
Jurkat NFkB inh: inhibitors of the PMA/ionomycin-induced NF-kB reporter in Jurkat cells | AID 435003 | 330,000 tested, 0.53% active | inhibition, % at 4 µM | PMA/ionomycin-induced NF-kB luciferase reporter, luminescence; in the data active = inhibition above about 50%
TMEM16A inh: blocks the mouse calcium-activated chloride channel TMEM16A | Q8BHY3 | HEK293 TMEM16A/YFP iodide influx fluorescence, ionomycin | normalized B-score (activity score, 25-100; higher = stronger inhibition) at 10 µM | 310,000 tested, 1.2% active;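 active = ratio plate-corrected score three or more library SD toward inhibition, starting fluorescence score within five deviations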;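 also: score derived from kinetic fluorescence span divided by baseline fluorescence per well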
Jurkat NFkB conf: lowers PMA/ionomycin-induced NF-kB signal in Jurkat cells; inhibition, % at 4 µM; Jurkat NF-kB luciferase, 16 h; shares compounds with Jurkat NFkB inh; 2,700 tested, 27% active; AID 435020;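 active = inhibition reaching about 45% at 4 µM in either replicate, limit read from the data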;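 also: plate controls were PMA/ionomycin stimulated DMSO wells for no effect and unstimulated DMSO wells for full effect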
* marks the source's active call; other numbers are inactive results; i = inactive; · = no result given.

SMILES	aSyn 5UTR inh	TMEM16A act	KLF5 inhibitor	697 NFkB inh	Jurkat NFkB inh	TMEM16A inh	Jurkat NFkB conf
CCOc1ccc(C(C)=O)cc1COc1cccnc1[N+](=O)[O-]	-44.7	i	31.0	-11.2	53.8*	i	18.9
O=C(Nc1ccccc1)c1cc2ccc3ccccc3c2s1	-89.6	i	-80.0	11.8	-150.6	i	-65.2
Cc1ccc(OCC(=O)c2c(N)n(C)c(=O)n(C)c2=O)c([N+](=O)[O-])n1	·	i	·	-6.4	-12.4	·	·
Cc1nn2cc(-c3ccccc3)nc2s1	-21.3	i	-64.8	-181.4	-111.3	i	·
O=C(Nc1nc(-c2ccc3ccccc3c2)cs1)C1CCN(S(=O)(=O)c2cccs2)CC1	-10.9	i	-30.6	-50.0	33.1	i	·
CC1(C)C(=O)Nc2ccccc2N1C(=O)COc1cc(Cl)ccc1Cl	·	i	·	33.1	-5.9	·	·
NC(=O)C1=C[C@@H](c2ccccc2)C[C@@H](OCc2ccc(CO)cc2)O1	10.3	i	-27.2	6.7	9.1	i	·
COc1ccc(/C=N/NC(=O)CCn2cnc(-c3ccccc3)c2-c2ccccc2)cc1OC	3.8	i	35.4	-32.6	63.9*	i	20.4
COc1ccc2cc(C3=CCCCC3)ncc2c1	·	i	·	-220.5	-198.2	·	-115.2
COCCNC(=O)c1cc(-c2cccc(OC)c2)on1	-85.1	i	-120.2	-22.2	-58.2	i	·
CC(=O)c1ccc(N2CCN(CC(=O)Nc3ccccc3C(=O)NC3CC3)CC2)c(F)c1	·	i	·	8.3	10.6	·	·
Cc1ccc(C)c(N=Nc2ccc(O)c3ncccc23)c1	33.3	i	-43.8	-103.2	78.3*	i	65.5*
O=C(Nc1ccccc1N1CCCCC1)c1ccc(-c2ccc(Cl)cc2)o1	99.1*	i	-0.5	-37.8	54.0*	i	12.2
CCCCN(C(=O)c1ccc(C)o1)c1c(N)n(CC(C)C)c(=O)[nH]c1=O	·	i	·	3.2	4.0	·	·
Cc1ccc(/C=C2/NC(=O)N(Cc3ccccc3)C2=O)s1	-14.9	i	-32.7	5.4	-3.5	i	·
COc1cc2c(cc1OC)C(COc1ccc([N+](=O)[O-])cc1)N(C(C)=O)CC2 (stereo unspecified)	26.8	i	-54.0	-42.1	67.9*	i	23.6
O=C(O)c1ccc(N/N=C/c2ccc3c(c2)OCO3)cc1	94.3*	i	60.0	29.3	75.2*	i	43.1
C=CCNCc1ccccc1[N+](=O)[O-]	-23.7	i	·	5.4	12.2	i	·
O=C(O)Cc1cn(Cc2cccc(Cl)c2)c2ccccc12	13.2	i	7.0	-5.8	9.3	i	·
O=C(COC(=O)c1ccccc1OC(F)F)Nc1ccc2[nH]c(=O)[nH]c2c1	6.1	i	·	3.2	4.8	i	·
Cc1ccc(-c2nn(C(C)(C)C)c3ncnc(NS(=O)(=O)c4ccc([N+](=O)[O-])cc4)c23)cc1	23.5	i	-1.1	-3.3	18.4	i	·
OCCCNc1ncnc2c1cnn2-c1ccc(Cl)cc1	31.8	i	-70.0	-135.1	-153.4	i	-101.7
Cc1[nH]c2ccccc2c1/C=N/NC(=O)c1cc(-c2ccccc2)n[nH]1	26.3	i	-12.3	5.7	-1.6	i	·
Cc1cccc(N=Nc2ccc(O)c3ncccc23)c1	73.0*	i	15.9	-78.6	89.6*	i	39.7
Cn1nc([N+](=O)[O-])nc1Sc1nnc(-c2ccccc2)o1	91.9*	i	27.3	-164.8	73.6*	i	69.7*
SMILES	aSyn 5UTR inh	TMEM16A act	KLF5 inhibitor	697 NFkB inh	Jurkat NFkB inh	TMEM16A inh	Jurkat NFkB conf
CCN(CC)c1ccc(/C=N/NC(=O)c2nnn(-c3nonc3N)c2C(C)C)c(O)c1	92.0*	i	49.6	-6.3	63.0*	i	50.4*
COc1ccc(-c2nc(C(=O)NCC3CCCO3)cc3c2[nH]c2ccccc23)cc1 (stereo unspecified)	-41.8	i	5.4	23.0	0.0	i	·
Cc1cc(=O)[nH]c(N=N/C(=N/Nc2ccc(O)cc2)c2ccccc2)n1	-100.2	i	-94.1	-48.2	-37.4	i	·
CC#CC(=O)N1CCC(n2nccc2NC(=O)c2ccc3c(c2)OCO3)CC1	-83.0	i	-14.0	9.0	74.0*	i	35.9
COc1cccc(NC(=O)CN(C)C(=O)CCNC(=O)c2ccccc2OC)c1	·	i	·	·	·	·	·
COc1ccccc1NC(=O)N1CCN(C(=O)c2ccco2)CC1	1.6	i	-23.8	-2.9	1.9	i	·
CCOc1ccc(C(=O)COC(=O)Cc2n[nH]c(=O)c3ccccc23)cc1	-87.2	i	·	-7.1	54.7*	i	8.3
N#CCC(CNc1ncc(C(F)(F)F)cc1Cl)OC(=O)c1cccc(C(F)(F)F)c1 (stereo unspecified)	-28.4	i	0.0	4.9	60.3*	i	8.6
CCCCC(=NCCc1c(C)[nH]c2ccccc12)C1=C(O)CC(c2ccccc2)CC1=O (stereo unspecified)	51.3	i	-11.6	-14.7	44.7	i	·
COC1=NC(=C(c2ccccc2)c2ccccc2)OC1=O	·	i	·	·	·	·	·
CCc1ccc(/C=N/NC(=O)c2cc(C3CC3)nc3ccc(Br)cc23)s1	48.6	i	-35.4	-42.2	56.4*	i	21.1
Cc1cc(C(=O)CN2C(=O)c3ccccc3S2(=O)=O)c(C)n1C(C)C	·	i	·	9.5	55.2*	·	18.6
CN(CC(=O)Nc1cccc(F)c1)C(=O)c1cc([N+](=O)[O-])ccc1N1CCOCC1	-7.3	i	·	5.9	5.2	i	·
Cc1ccc(C2=NN3C(C2)c2ccccc2OC32C(=O)Nc3ccccc32)cc1 (stereo unspecified)	-147.6	i	-111.4	-196.5	-167.2	i	-100.5
CNC(=O)c1ccccc1Sc1ccccc1C#N	25.5	i	-33.1	-13.3	-13.7	i	·
CCn1c(C)cc(C(=O)CN2C(=O)c3ccccc3S2(=O)=O)c1C	·	i	·	19.6	69.4*	·	38.7
COc1cc(C(=O)O)c2c(c1C)OC(=O)c1c(C)cc(O)c(C=O)c1O2	0.9	i	·	17.6	-6.4	i	·
Cc1ccc2nc(-c3ccc(SCC(=O)Nc4ccc5c(c4)OCCO5)nc3)[nH]c2c1	-327.5	i	-37.6	-8.1	-152.9	i	-123.3
COc1cccc(NC(=O)CSc2nc3scc(C)c3c(=O)[nH]2)c1	-4.8	i	-33.7	8.2	-12.1	i	·
CCOC(=O)CSC1=C(C#N)C(c2ccc(C)o2)CC(=O)N1 (stereo unspecified)	78.1*	i	54.6	-21.4	58.1*	i	17.0
CC(=O)Nc1ccc(S(=O)(=O)NCCC(=O)NCc2ccncc2)cc1	-6.6	i	·	5.9	17.1	i	·
CC(C)C[C@H](NC(=O)c1nc[nH]c1C(=O)NCCCCCNC(=O)OC(C)(C)C)C(=O)OC(C)(C)C	20.6	i	4.9	-14.2	-5.7	i	·
CC1(C)Cc2nc3sc4c(=O)n(CC(=O)NCc5ccco5)cnc4c3cc2CO1	-99.9	i	-7.3	-21.3	50.1*	i	3.6
CCCN(CCC)C1=CC(=[N+]2CCCC2)CC(C)(C)C1	6.3	i	-9.4	3.9	68.9*	i	40.2
